The values that follow come from PubChem BioAssay (NCI).

About 83,000 compounds went through this panel and 20% of them were active in at least one assay; those are over-represented in the sample as a whole.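 Cell lines were cultured in 96-well plates, exposed to a single compound concentration, and assessed for percent growth 48 hours later.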 Values without a mark were called inactive. Calls of active or inactive are those of the source. How the source made its calls: active means growth percent below 10; inactive means the rest.

Test systems include NCI-H23 lung; NCI-H226 lung; NCI-H322M lung; HOP-62 NSCLC; NCI-H460 lung; HOP-92 NSCLC; NCI-H522 lung; A549/ATCC NSCLC; 786-0 renal; COLO 205 colon; DU-145 prostate; K-562 leukemia; MALME-3M melanoma; MDA-MB-231 breast; RXF 393 renal; SF-268 CNS; SF-295 CNS; SF-539 CNS; UACC-257 melanoma; M14 melanoma.
Common to all, as to test: NCI-60 one-dose screen, 48 h (100 = growth as untreated, 0 = no growth, -100 = all killed)
Conditions in all cases: 10 µM unless noted

On to `Cc1nc2sc(C(=O)Nc3cccc(Cl)c3C)c(N)c2cc1C(=O)/C=C/c1ccccc1`, for which the growth in the assay on NCI-H23 lung was 28.6%; with NCI-H226 lung, -52.2% (active); with NCI-H322M lung, 19.1%; in the assay with HOP-62 NSCLC, -11.2% (active); with NCI-H460 lung, -25.3% (active); with HOP-92 NSCLC it was 1.05% (active). Also, the growth in the assay with NCI-H522 lung is -49.8% (active); with A549/ATCC NSCLC it was 10.1%; in the assay with 786-0 renal, -51.1% (active); in the assay with COLO 205 colon, -5.18% (active); in the assay with DU-145 prostate it was 5.7% (active); with K-562 leukemia, 10.2%. In addition, the growth in the assay on MALME-3M melanoma is 39.7%; with MDA-MB-231 breast it was -38.4% (active); in the assay on RXF 393 renal it was -82.8% (active); in the assay with SF-268 CNS, 4.07% (active); in the assay on SF-295 CNS it was -14.8% (active); with SF-539 CNS, -25.5% (active). Further, the growth is 64.2% with UACC-257 melanoma and -15.9% (active) in the assay with M14 melanoma.

For `CC(=O)c1sc(-c2ccc(F)cc2)cc1O`, the growth is 96.4% in the assay on NCI-H23 lung; 103% in the assay with NCI-H226 lung; 98.3% in the assay on NCI-H322M lung; 111% in the assay on HOP-62 NSCLC; 108% with NCI-H460 lung; 102% in the assay with HOP-92 NSCLC. Further, the growth in the assay with NCI-H522 lung was 99.2%; in the assay with A549/ATCC NSCLC, 97.2%; in the assay on 786-0 renal, 96.7%; in the assay on COLO 205 colon, 116%; in the assay with DU-145 prostate it was 97.7%; with K-562 leukemia it was 88.5%. For the same compound, the growth in the assay on MALME-3M melanoma is 99%; in the assay with MDA-MB-231 breast it was 127%; in the assay on RXF 393 renal, 111%; in the assay on SF-268 CNS it was 97.2%; in the assay on SF-295 CNS it was 105%; with SF-539 CNS, 114%. The growth in the assay with UACC-257 melanoma is 100%; in the assay with M14 melanoma it was 95.1%.

For `Cc1ccc(Cc2cnc(NC(=O)/C=C/c3ccc(C)o3)s2)cc1`, the growth is 56% in the assay on NCI-H23 lung; 69.9% in the assay with NCI-H226 lung; 48.1% in the assay on NCI-H322M lung; 53.6% in the assay on HOP-62 NSCLC; 12% in the assay on NCI-H460 lung; 59.5% in the assay on HOP-92 NSCLC. Besides, the growth in the assay with NCI-H522 lung is 19.3%; with A549/ATCC NSCLC it was 35.7%; with 786-0 renal, 42%; with COLO 205 colon, 23.2%; in the assay on DU-145 prostate it was 33.9%; in the assay on K-562 leukemia, 18.6%. Also, the growth in the assay on MALME-3M melanoma is 35.2%; with MDA-MB-231 breast, 67.9%; in the assay with RXF 393 renal, 41.6%; with SF-268 CNS it was 52.9%; in the assay on SF-295 CNS it was 23.6%; in the assay on SF-539 CNS, 23.6%. Besides, the values for the growth with UACC-257 melanoma and with M14 melanoma were 62.5% and 12.1%, respectively.

For `N#Cc1ccc(O)c(C2=NCC(c3ccc(-c4ccccc4)cc3)O2)c1` (stereo not given), the growth in the assay on NCI-H23 lung is 27.8%; in the assay on NCI-H226 lung, 29.8%; in the assay on NCI-H322M lung, 33%; in the assay with HOP-62 NSCLC, 2.79% (active); in the assay with NCI-H460 lung it was 1.31% (active); in the assay on HOP-92 NSCLC, 35%. Also, the growth in the assay on NCI-H522 lung was -8.42% (active); in the assay with A549/ATCC NSCLC it was 2.62% (active); in the assay with 786-0 renal, 20.1%; in the assay on COLO 205 colon, 1.08% (active); in the assay with DU-145 prostate, 30.5%; in the assay with K-562 leukemia, 7.82% (active). Moreover, the growth was 17.4% with MALME-3M melanoma; 25% in the assay with MDA-MB-231 breast; 42.2% with RXF 393 renal; 19.7% in the assay on SF-268 CNS; 19.4% in the assay on SF-295 CNS; -9.06% (active) with SF-539 CNS. In addition, the growth was 13.2% in the assay on UACC-257 melanoma and -16.6% (active) with M14 melanoma.

For the compound `CC(=O)Nc1sc2c(c1-c1nc3ccccc3s1)CNC2`, the growth with NCI-H23 lung was 24.9%; in the assay on NCI-H226 lung, 26%; in the assay with NCI-H322M lung, 14.5%; in the assay with HOP-62 NSCLC, 18.6%; in the assay on NCI-H460 lung, 8.68% (active); in the assay with HOP-92 NSCLC, 0.851% (active). Further, the growth is -12.5% (active) in the assay with NCI-H522 lung; 14.1% in the assay on A549/ATCC NSCLC; 28.4% in the assay with 786-0 renal; 8.21% (active) in the assay on COLO 205 colon; 25.6% with DU-145 prostate; 13.2% in the assay with K-562 leukemia. The growth with MALME-3M melanoma is 19%; in the assay with MDA-MB-231 breast, 21.9%; in the assay on RXF 393 renal it was 18%; with SF-268 CNS it was 40.4%; in the assay with SF-295 CNS, 13.3%; with SF-539 CNS, 28.4%. The results for the growth with UACC-257 melanoma and in the assay on M14 melanoma were 27.6% and 21.9%, respectively.

As to `c1ccc2cc(Cn3cc(CSc4nc5ccccc5s4)nn3)ccc2c1`, the growth in the assay with NCI-H23 lung was 93.2%; in the assay with NCI-H226 lung, 83.8%; in the assay on NCI-H322M lung, 97.6%; in the assay on HOP-62 NSCLC, 85.7%; with NCI-H460 lung, 106%; with HOP-92 NSCLC, 98.7%. The growth in the assay with NCI-H522 lung was 86.9%; with A549/ATCC NSCLC it was 93.4%; with 786-0 renal, 101%; with COLO 205 colon, 102%; with DU-145 prostate it was 109%; in the assay with K-562 leukemia it was 97.4%. For the same compound, the growth in the assay on MALME-3M melanoma is 97.7%; in the assay on MDA-MB-231 breast, 89.3%; with RXF 393 renal, 98.3%; with SF-268 CNS, 95.8%; in the assay with SF-295 CNS, 96.5%; in the assay with SF-539 CNS, 95.3%. Besides, the values for the growth in the assay on UACC-257 melanoma and with M14 melanoma were 99.9% and 99.4%, respectively.

As for `O=C(OCc1ccc2c(Cl)cc(Cl)c(O)c2n1)N1CCN(C(=O)c2cc3ccccc3[nH]2)CC1`, the growth is 47.1% in the assay with NCI-H23 lung; 28.3% in the assay on NCI-H226 lung; 37.5% in the assay on NCI-H322M lung; 20% with HOP-62 NSCLC; 12.8% in the assay on NCI-H460 lung; 14.7% in the assay with HOP-92 NSCLC. The growth with NCI-H522 lung is 22.1%; with A549/ATCC NSCLC, 10.8%; in the assay on 786-0 renal it was 44.2%; with COLO 205 colon it was 39%; in the assay with DU-145 prostate, 43.8%; with K-562 leukemia it was 19.9%. Further, the growth was 36.8% in the assay with MALME-3M melanoma; 44.7% with MDA-MB-231 breast; 46.5% with RXF 393 renal; 24.3% in the assay on SF-268 CNS; 16.1% with SF-295 CNS; 39.8% with SF-539 CNS. The growth is 25.5% with UACC-257 melanoma and 16.9% in the assay on M14 melanoma.

As for `COc1cc(-c2ccc(-c3ccc(C(=N)N)cc3)s2)cc(OC)c1OC`, the growth with NCI-H23 lung is 84.4%; with NCI-H226 lung, 82.5%; in the assay on NCI-H322M lung it was 73.2%; in the assay on HOP-62 NSCLC it was 59.1%; in the assay with NCI-H460 lung it was 37.1%; in the assay on HOP-92 NSCLC, 43.4%. Moreover, the growth was 62.4% in the assay with NCI-H522 lung; 75.4% with A549/ATCC NSCLC; 69.4% in the assay on 786-0 renal; -41.8% (active) in the assay with COLO 205 colon; 63.6% with DU-145 prostate; 1.05% (active) in the assay on K-562 leukemia. Also, the growth in the assay on MALME-3M melanoma was 32.7%; in the assay on MDA-MB-231 breast, 53.2%; with RXF 393 renal, 80.9%; in the assay on SF-268 CNS, 65.1%; in the assay with SF-295 CNS, 46.2%; in the assay with SF-539 CNS, 47.1%. Moreover, the growth was 63.5% with UACC-257 melanoma and 47.9% with M14 melanoma.
